From PubChem BioAssay (NCI)
Compounds without any hit were thinned out: in the full panel of roughly 83,000, 20% have a hit.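 Treatment: one concentration, 48 hours, 96-well format. Scoring: percent growth, with anything below 10 considered active.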 Values without a mark were called inactive. Calls of active or inactive are those of the source.

system: K-562 leukemia; test: NCI-60 one-dose screen, 48 h (100 = growth as untreated, 0 = no growth, -100 = all killed); conditions: 10 µM unless noted

SMILES | growth
CC(=O)Oc1ccc(CCN2C(=O)CSC2=S)cc1 | 57.2%
COc1cc(/C=N/n2cnc3oc(-c4ccccc4)cc3c2=N)cc(CN2CCOCC2)c1O | 5.46% (active)
CCOC(=O)/C=c1\sc2n(c1=O)C1C(NN=2)N(CC)C(=O)N1CC (centres undefined) | 24.1%
CN(C)c1ccc(/C=N/Nc2nc(N/N=C/c3ccc(N(C)C)cc3)nc(N3CCOCC3)n2)cc1 | 6.35% (active)
COc1cc2oc(-c3cccc(NC(=O)c4cc(NC(=O)[C@H](C)NC(=O)OC(C)(C)C)ccc4C)c3)cc(=O)c2c(OC)c1OC | 47.4%
CN1CCN(Cc2ccc(NC(=O)c3cncc(C#Cc4cnc5ccc(NC6CCOCC6)nn45)c3)cc2C(F)(F)F)CC1 | -12.8% (active)
O=C(Nc1ccc(Cl)cc1)Nc1nc2ccc([N+](=O)[O-])cc2s1 | 1.43% (active)
CCCCCCNC(=O)Oc1ccc(/C(=C(/C)c2ccc(OC)cc2)c2ccc(OCCN3CCCC3)cc2)cc1 | 6.93% (active)
O=c1c2ccccc2nc(COc2ccccc2)n1/N=C/C=C/c1ccccc1 | 109%
CCCCCc1ccc(S(=O)(=O)N(C(C)=O)c2cccc(-c3csc(N(CCN4CCN(C)CC4)C(C)=O)n3)c2)cc1 | -26.2% (active)
O=C(NNc1nc2cc(F)c(F)cc2n2cccc12)c1ccncn1 | 16.1%
O=C(CCCCCCN1CC(=O)N2[C@@H](c3cccc(Cl)c3)c3[nH]c4ccccc4c3C[C@H]2C1=O)NO | 24%
O=C(/C=C/c1cn(-c2ccccc2)nc1-c1ccc(Cl)cc1)c1cc2ccccc2oc1=O | 58.4%
COc1cc(/C=C/C(=O)c2ccc(NC(=O)COc3cccc4cccnc34)cc2)cc(OC)c1OC | 34.1%
O=C(Nc1cccc(Cl)c1)Nc1nc2ccc([N+](=O)[O-])cc2s1 | 4.51% (active)
O=C(NNc1nc2cc(F)cc(F)c2n2cccc12)c1ccncn1 | 8.02% (active)
C[C@H]1[C@H](C)CC[C@]2(COC(=O)c3cccnc3)CC[C@]3(C)C(=CC[C@@H]4[C@@]5(C)CCCNC(C)(C)[C@@H]5CC[C@]43C)[C@H]12 | 14.3%
CN1CCN(c2ccc(NC(=O)Nc3ccc4c(ccn4-c4cccc(C(N)=O)n4)c3)cc2C(F)(F)F)CC1 | -13.8% (active)
COc1ccc(OC)c([C@H]2c3[nH]c4ccccc4c3C[C@H]3C(=O)N(CCCCCCC(=O)NO)CC(=O)N23)c1 | 54.2%
CS(=O)c1nccc(-c2c(-c3ccc(F)c(OCc4ccccc4)c3)nc3sccn23)n1 (centres undefined) | 17.8%

SMILES | growth
CC(=O)NC(C)(C)C(=O)N1CCC[C@H]1C(=O)NC(C)(C)C(=O)N[C@@H](C)C(=O)NC(C)(C)C(=O)N[C@@H](C)C(=O)N[C@@H](CCC(N)=O)C(=O)NC(C)(C)C(=O)N[C@H](C(=O)NC(C)(C)C(=O)NCC(=O)N[C@@H](CC(C)C)C(=O)NC(C)(C)C(=O)N1CCC[C@H]1C(=O)N[C@H](C(=O)NC(C)(C)C(=O)NC(C)(C)C(=O)N[C@@H](CCC(N)=O)C(=O)N[C@@H](CCC(N)=O)C(=O)N[C@H](CO)Cc1ccccc1)C(C)C)C(C)C | 42.8% [4.25 µM]
C=C(C)[C@@H]1CC[C@]2(C(=O)NCCCN(CCC#N)CCC#N)CC[C@]3(C)[C@H](CC[C@@H]4[C@@]5(C)CCC(=O)C(C)(C)[C@@H]5CC[C@]43C)[C@@H]12 | 88.4%
O=C(CN1C(=O)S/C(=C\c2ccccc2)C1=O)Nc1ccc(C(=O)/C=C/c2cc3ccccc3nc2Cl)cc1 | 51.2%
N#Cc1c(-c2cccs2)cc(-c2cnccn2)nc1SCC(=O)NNC(=S)Nc1ccc(F)cc1 | 92.2%
CN1CCN(c2nc(-c3cnc4ccccc4n3)cc3ccccc23)CC1 | -52.1% (active)
Cc1cc(O)c(=O)cc2c1C[C@H]1CC(C)(C)/C=C/C[C@]3(C)Oc4cc(=O)c(O)cc(C)c4C[C@H]3C[C@H](O)[C@@]1(C)O2 | -42.7% (active)
CC(C)=CCC[C@](C)(O)[C@H]1CC[C@]2(C)[C@@H]1CC[C@@H]1[C@@]3(C)CCC(NC(=O)c4ccccc4C(=O)O)C(C)(C)[C@@H]3CC[C@]12C (some centres undefined) | 90.8%
CN1CCN(c2ccc3c(C(N)=O)c(NC(=O)c4ccc(C(C)(C)C)cc4)sc3c2)CC1 | 21.2%
COc1ccc(-c2nc(SCC(C)C)nc(N/N=C\c3cccc([N+](=O)[O-])c3)c2C#N)cc1 | 57.1%
Cc1cc(F)cc(NS(=O)(=O)c2ccc(-c3cnc(C4CC4)o3)cc2)c1 | 8.06% (active)
C/C(=N\NC(=O)CSc1nc2sc3c(c2c(=O)n1-c1ccccc1)CCC(C)C3)c1ccc(Cl)cc1 (centres undefined) | 16.5%
COc1ccc(NC(=O)[C@H](C)N)cc1C(=O)Nc1cccc(-c2cc(=O)c3c(OC)c(OC)c(OC)cc3o2)c1 | 52.6%
CC[C@H](C)[C@H]1NC(=O)[C@@H]([C@H](O)C(C)C)NC(=O)[C@@H](C)N(C)C(=O)[C@H](C)N(C)C(=O)[C@H](CC(C)C)NC(=O)[C@H](CC(C)C)N(C)C(=O)[C@H](C)N(C)C1=O | 7.23% (active)
IP(CCCSc1n(Cc2ccc3ccccc3c2)c(-c2ccccc2)c(-c2ccccc2)[n+]1Cc1ccc2ccccc2c1)(c1ccccc1)(c1ccccc1)c1ccccc1 | 25.3%
N/C(=N\OC(=O)CSc1nc2ccccc2s1)c1ccc(Cl)cc1 | 99.1%
CC(=O)NC(C)(C)C(=O)N[C@@H](C)C(=O)NC(C)(C)C(=O)N[C@@H](C)C(=O)NC(C)(C)C(=O)N[C@@H](C)C(=O)N[C@@H](CCC(N)=O)C(=O)NC(C)(C)C(=O)N[C@H](C(=O)NC(C)(C)C(=O)NCC(=O)N[C@@H](CC(C)C)C(=O)NC(C)(C)C(=O)N1CCC[C@H]1C(=O)N[C@H](C(=O)NC(C)(C)C(=O)NC(C)(C)C(=O)N[C@@H](CCC(N)=O)C(=O)N[C@@H](CCC(N)=O)C(=O)N[C@H](CO)CC1CCCCC1)C(C)C)C(C)C | 24.3% [5 µM]
CCOC(=O)C1=C(C)Nc2nnc(Nc3ccccc3)n2C1c1ccccc1 (centres undefined) | 57%
COc1cc(OC)c(S(N)(=O)=O)cc1C(=O)/C=C/c1ccccc1 | 9.69% (active)
CCOC(=O)/C(F)=C/C1CC1C1CCCCC1 (centres undefined) | 117%
